# Data as given in PubChem BioAssay AID624141 (Broad Institute, 2012).
# Hit rate of the full screen: of about 17,000 compounds, about 260 (1.5%) were called active.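 How the source made its calls: active means spot fluorescence over background with P-value below 7% in all four replicate spots, showing protein binding; inactive means the rest.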 This excerpt belongs to a sample that is enriched for actives.
# Biological target: Myc proto-oncogene protein (Homo sapiens) (UniProt P01106)
# Assay: binders of human c-Myc, primary screen, biochemical, small molecule microarray, anti-His fluorescence (AID 624141)
# Settings: His-c-Myc binding
# Myc proto-oncogene protein (Homo sapiens), sequence (P01106 whole entry, looked up): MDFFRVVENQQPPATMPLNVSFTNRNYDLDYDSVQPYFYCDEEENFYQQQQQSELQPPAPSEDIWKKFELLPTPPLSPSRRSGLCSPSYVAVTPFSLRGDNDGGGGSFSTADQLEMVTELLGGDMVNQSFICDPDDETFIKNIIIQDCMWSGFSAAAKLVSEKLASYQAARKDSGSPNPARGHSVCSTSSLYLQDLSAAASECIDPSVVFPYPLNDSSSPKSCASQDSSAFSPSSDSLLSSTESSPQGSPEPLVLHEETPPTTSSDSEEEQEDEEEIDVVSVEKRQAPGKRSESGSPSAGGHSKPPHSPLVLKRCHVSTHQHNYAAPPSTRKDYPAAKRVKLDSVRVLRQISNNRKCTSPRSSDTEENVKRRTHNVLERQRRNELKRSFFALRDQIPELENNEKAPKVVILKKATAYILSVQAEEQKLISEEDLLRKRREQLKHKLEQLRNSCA
row,Structure (SMILES),outcome
1,C/C=C(\C)C(=O)OC(/C=C/C(O)C(C)O)C1C=CC(=O)O1 (configuration not stated),inactive
2,Cn1c(OCc2cccnc2)nc2c1c(=O)n(Cc1ccc(Cl)c(Cl)c1)c(=O)n2C,inactive
3,O=C(CCCCCCC(=O)NOCc1ccccc1)NO,inactive
4,Cc1cc(C)c2nc(-c3cccnc3)cc(C(=O)Nc3sc(Cc4ccccc4)cc3C(N)=O)c2c1,inactive
5,C[C@@H]1CN([C@H](C)CO)C(=O)c2cccc(NS(=O)(=O)c3cccs3)c2O[C@@H]1CN(C)C(=O)Nc1cccc2ccccc12,inactive
6,C[C@@H]1CN([C@H](C)CO)C(=O)CCCn2nncc2CO[C@@H]1CN(C)Cc1ccc2c(c1)OCCN2C,inactive
7,Nc1nnc(SCC(=O)Nc2ccc(Cl)cc2O)s1,inactive
8,O=C(NCC1CCCO1)c1ccc(NC(=O)c2cc(-n3cnnc3)ccc2Cl)cc1 (configuration not stated),inactive
9,C[C@@H]1CN([C@@H](C)CO)C(=O)CCCn2cc(nn2)CO[C@@H]1CN(C)C(=O)C1CCCCC1,inactive
10,C[C@@H]1CCCCO[C@@H](CN(C)C(=O)Nc2ccccc2)[C@@H](C)CN([C@@H](C)CO)C(=O)c2cc(N(C)C)ccc2O1,inactive
11,COC(=O)COc1c(Sc2ccc([N+](=O)[O-])cc2)c(C)nn1-c1ccccc1,inactive
12,C/C(=C\CC[C@H](CO)[C@@H]1CC[C@]2(C)C3=C(CC[C@@]12C)[C@@]1(C)CCC(=O)C(C)(C)C1CC3)C(=O)O (some centres not stated),inactive
13,C[C@H](CO)N1C[C@H](C)[C@@H](CN(C)C(=O)Nc2ccccc2)Oc2ccc(NC(=O)C3CC3)cc2CC1=O,inactive
14,C[C@@H]1CN([C@@H](C)CO)C(=O)CCCn2cc(nn2)CO[C@H]1CN(C)C(=O)Nc1ccc(N2CCCCC2)cc1,inactive
15,Cc1cc(C)nc(SC2CCCCC2NS(=O)(=O)c2ccc(Cl)cc2)n1 (configuration not stated),inactive
16,O=C1C(=O)N(CCn2c3ccccc3c3nc4ccccc4nc32)c2ccccc21,inactive
17,C[C@@H]1CCCCO[C@H](CN(C)C(=O)CCC(F)(F)F)[C@H](C)CN([C@H](C)CO)C(=O)c2cc(NS(C)(=O)=O)ccc2O1,inactive
18,C[C@H](CO)N1C[C@H](C)[C@H](CN(C)S(=O)(=O)c2cn(C)cn2)Oc2ccc(N(C)C)cc2C1=O,inactive
19,CC(C)NC(=O)Nc1ccc2c(c1)C(=O)N([C@H](C)CO)C[C@@H](C)[C@@H](CN(C)C(=O)c1ccncc1)OCCCC[C@H](C)O2,inactive
20,COc1ccc2ccccc2c1CNCc1ccccn1,active
21,COc1ccc(C#Cc2ccc3c(c2)[C@]2(C(=O)N3)[C@H](C(=O)N3CCCCCCC3)[C@H]3C(=O)O[C@H](c4ccccc4)[C@H](c4ccccc4)N3[C@@H]2c2ccc(O)cc2)cc1,inactive
22,O=C1O[C@@H](c2ccccc2)[C@@H](c2ccccc2)N2[C@@H](c3ccc(O)cc3)[C@]3(C(=O)Nc4ccccc43)[C@@H](C(=O)O)[C@H]12,inactive
23,CC(C)NC(=O)N(C)C[C@@H]1Oc2ccc(NS(=O)(=O)c3ccccc3)cc2C(=O)N([C@@H](C)CO)C[C@H]1C,inactive
24,C=C1C[C@@]23CC[C@@H]4[C@](C)(CO)CCC[C@@]4(C)[C@@H]2CC[C@@H]1C3,inactive

row,Structure (SMILES),outcome
1,C[C@H](CO)N1C[C@H](C)[C@@H](CN(C)S(=O)(=O)c2cn(C)cn2)OCCCC[C@H](C)Oc2ccc(NC(=O)Cc3ccccc3)cc2C1=O,inactive
2,CNC[C@@H]1OCCCC[C@H](C)Oc2ccc(NC(=O)Nc3ccccc3)cc2C(=O)N([C@H](C)CO)C[C@H]1C,inactive
3,Cc1c(NC(=O)/C(C#N)=C/c2ccccc2Cl)c(=O)n(-c2ccccc2)n1C,inactive
4,CC1=COC(O[C@@H]2O[C@H](CO)[C@@H](O)[C@H](O)[C@H]2O)C2C1CC(O)C2CO (some centres not stated),inactive
5,C[C@@H]1CN([C@H](C)CO)C(=O)c2cc(NS(=O)(=O)c3cn(C)cn3)ccc2O[C@@H](C)CCCCO[C@H]1CN(C)C,inactive
6,C[C@@H]1CCCCO[C@H](CN(C)C(=O)Nc2ccc3c(c2)OCO3)[C@H](C)CN([C@H](C)CO)C(=O)c2cc(NS(C)(=O)=O)ccc2O1,inactive
7,C[C@H](CO)N1C[C@H](C)[C@@H](CN(C)C(=O)NC2CCCCC2)Oc2c(NC(=O)Nc3ccc(F)cc3)cccc2C1=O,inactive
8,Cc1noc(C)c1S(=O)(=O)Nc1ccc2c(c1)C(=O)N([C@H](C)CO)C[C@H](C)[C@@H](CN(C)C(=O)CCC(F)(F)F)OCCCC[C@H](C)O2,inactive
9,COC(=O)C1=CO[C@@H](O[C@@H]2O[C@H](CO)[C@@H](O)[C@H](O)[C@H]2O)[C@@H]2[C@@H](C)[C@@H](OC(=O)C3=CO[C@@H](O[C@@H]4O[C@H](CO)[C@@H](O)[C@H](O)[C@H]4O)[C@@H]4[C@@H](C)[C@@H](OC(C)=O)C[C@H]34)C[C@H]12,inactive
10,C[C@H](CO)N1C[C@H](C)[C@@H](CN(C)Cc2ccc(C(F)(F)F)cc2)Oc2ccc(NC(=O)CCN3CCOCC3)cc2C1=O,inactive
11,C[C@@H]1CCCCO[C@H](CN(C)C(=O)C2CCCCC2)[C@@H](C)CN([C@@H](C)CO)C(=O)c2cc(NC(=O)Nc3ccccc3)ccc2O1,active
12,C[C@H](CO)N1C[C@H](C)[C@H](CN(C)C(=O)Nc2ccc(C(F)(F)F)cc2)Oc2ccc(NC(=O)Nc3ccccc3)cc2C1=O,inactive
13,C[C@H]1CN([C@@H](C)CO)C(=O)c2cc(NC(=O)Cn3cnnn3)ccc2O[C@@H]1CN(C)S(=O)(=O)c1cccs1,inactive
14,CS(=O)(=O)N(CC(=O)Nc1ccc(C(N)=O)cc1)c1cccc(C(F)(F)F)c1,inactive
15,C[C@@H]1CN([C@H](C)CO)C(=O)Cc2cc(NS(=O)(=O)c3cccs3)ccc2O[C@@H]1CN(C)C(=O)Nc1ccc(F)cc1,inactive
16,C[C@@H]1CCCCO[C@H](CN(C)C(=O)CCC(F)(F)F)[C@@H](C)CN([C@@H](C)CO)C(=O)c2cc(NC(=O)c3ccncc3)ccc2O1,inactive
17,COC(=O)Cc1csc(Nc2c(C)n(C)n(-c3ccccc3)c2=O)n1,inactive
18,C=C(C(=O)O)C1CCC(CCC)OC1=O (configuration not stated),inactive
19,CC(=O)Nc1ccc(C(=O)CSc2nnc(C)s2)cc1,inactive
20,C=CC1c2cc(O)c(OC)cc2CCN1Cc1cccc(OC(F)(F)F)c1 (configuration not stated),inactive
21,C[C@@H]1CN([C@H](C)CO)C(=O)Cc2cc(NC(=O)CCN3CCOCC3)ccc2O[C@H]1CN(C)C,inactive
22,C[C@@H]1CCCCO[C@@H](CN(C)Cc2ccc(C(=O)O)cc2)[C@H](C)CN([C@H](C)CO)C(=O)c2cc(NC(=O)Nc3ccc(F)cc3)ccc2O1,inactive
23,CC(C)NC(=O)N(C)C[C@H]1OCCCC[C@@H](C)Oc2ccc(NC(=O)Nc3cccc4ccccc34)cc2C(=O)N([C@H](C)CO)C[C@@H]1C,inactive
24,Cn1c(SCc2nc3ccccc3c(=O)[nH]2)nnc1-c1cc2ccccc2o1,inactive

row,Structure (SMILES),outcome
1,C[C@@H]1CN([C@@H](C)CO)C(=O)Cc2cc(NC(=O)CCN3CCOCC3)ccc2O[C@@H]1CN(C)C(=O)Nc1cccc2ccccc12,inactive
2,O=C(C1=C[C@H](c2coc3ccccc3c2=O)C[C@H](OCc2ccc(CO)cc2)O1)N1CCOCC1,inactive
3,C[C@H]1CN([C@@H](C)CO)C(=O)c2cccc(NC(=O)Nc3ccc(C(F)(F)F)cc3)c2O[C@H]1CN(C)C(=O)NC1CCCCC1,active
4,Cc1noc(C)c1NC(=O)Nc1cccc2c1O[C@@H](CN(C)Cc1ccc3c(c1)OCO3)[C@@H](C)CN([C@@H](C)CO)C2=O,inactive
5,O=[N+]([O-])c1ccc(NCCNS(=O)(=O)c2ccc(Br)cc2)c(C(F)(F)F)c1,inactive
6,O=C(c1ccc(F)cc1)C1CCN(CCCCc2ccccc2)CC1,inactive
7,C[C@H](CO)N1C[C@H](C)[C@@H](CN(C)Cc2ccccc2)Oc2c(NC(=O)C3CCOCC3)cccc2C1=O,inactive
8,Cc1noc(C)c1S(=O)(=O)Nc1ccc2c(c1)C(=O)N([C@@H](C)CO)C[C@@H](C)[C@H](CN(C)C(=O)NC(C)C)OCCCC[C@@H](C)O2,active
9,CN(CC(=O)O)S(=O)(=O)c1ccc(F)c2ccccc12,inactive
10,C[C@@H]1CCCCO[C@H](CN(C)Cc2ccncc2)[C@@H](C)CN([C@H](C)CO)C(=O)c2cc(NS(C)(=O)=O)ccc2O1,inactive
11,C[C@H](CO)N1C[C@H](C)[C@H](CN(C)Cc2ccc(C(F)(F)F)cc2)Oc2c(NC(=O)C3CCOCC3)cccc2C1=O,inactive
12,Cc1nc(SCC(N)=O)c(C(N)=O)c(C)c1C,inactive
13,C[C@@H]1CN([C@@H](C)CO)C(=O)c2cc(NC(=O)C3CCCCC3)ccc2O[C@@H](C)CCCCO[C@@H]1CN(C)Cc1ccc(C(=O)O)cc1,inactive
14,O=C(O)c1cccc(S(=O)(=O)Nc2ccc(O)cc2Sc2nc3ccccc3s2)c1,inactive
15,C[C@@H]1CCCCO[C@@H](CN(C)C(=O)Nc2ccccc2)[C@@H](C)CN([C@H](C)CO)C(=O)c2cc(NC(=O)Nc3ccc(F)cc3)ccc2O1,inactive
16,CC1=CCC(C(C)(C)O[C@@H]2O[C@H](COC(=O)c3cc(O)c(O)c(O)c3)[C@@H](O)[C@H](O)[C@H]2O)CC1 (some centres not stated),inactive
17,Cc1cc(OCC(=O)Nc2ccccc2C(N)=O)cc(C)c1Br,inactive
18,COc1ccccc1NC(=O)c1ccc(OCC(=O)Nc2ccccc2F)cc1,inactive
19,Cc1ccc(-n2c(SCC(=O)Nc3ccccc3F)nnc2-c2ccccc2)cc1C,inactive
20,Cc1noc(C)c1NC(=O)N(C)C[C@@H]1Oc2ccc(NC(=O)C3CC3)cc2C(=O)N([C@H](C)CO)C[C@@H]1C,inactive
21,C=CCOC(=O)[C@H]1[C@@H]2C(=O)O[C@@H](c3ccccc3)[C@@H](c3ccccc3)N2[C@@H](c2ccc(OCCOC(=O)[C@H]3C[C@H]4C(=O)NCC(=O)N4[C@H]3c3ccc(O)cc3)cc2)[C@]12C(=O)Nc1ccccc12,inactive
22,CN(C)c1nc(SCCO)nc(N(C)C)n1,inactive
23,C[C@@H]1CCCCO[C@H](CN(C)C(=O)Cc2ccccc2)[C@H](C)CN([C@H](C)CO)C(=O)c2cc(NS(=O)(=O)c3cn(C)cn3)ccc2O1,inactive
24,C[C@H]1CCCCO[C@@H](CN(C)C(=O)c2ccccc2)[C@@H](C)CN([C@@H](C)CO)C(=O)c2cc(NS(=O)(=O)c3ccccc3)ccc2O1,inactive
